TbPYK inhibitor – inhibitors of Trypanosoma brucei pyruvate kinase. TbPYK enzyme, Kinase-Glo Plus ATP luminescence, 45 min. Potency, µM (highest dose often 76.8 µM), inactives show top-dose activity, negative = inhibition, actives largely listed as inhibitors. 410,000 tested, 0.12% active; also: nearly all actives have a fitted effect of over 50% in size
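T. brucei PYK with substrate was exposed to pin-transferred compounds across a concentration series, then started with 130 uM ADP (final). After 45 min at room temperature, Kinase-Glo Plus luminescence was read, normalized and curve-fitted.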
Sm TGR block – S. mansoni TGR enzyme inhibition; Potency, µM (highest dose often 114 µM), for inactives: at the highest dose activity change, negative = inhibition, hits mostly inhibitors; AID 485364; 360,000 tested, 3% active; Q962Y6; purified TGR, DTNB reduction, TNB absorbance 405 nm; also: nearly all actives have a fitted effect of over 60% in size
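First, TGR (20 nM dispensed) and NADPH were mixed with compound. Second, a 15 min room-temperature incubation followed. Third, further NADPH and then DTNB were added to start the reaction. Finally, TNB absorbance was monitored kinetically.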
FMDV antiviral – antivirals against foot and mouth disease virus; FMDV antiviral cell-based qHTS; 410,000 tested, 1.2% active; AID 1159524; Potency, µM (top dose mostly 57.9 µM), inactives show at the top dose activity change, negative = inhibition, actives largely listed as inhibitors; calls by dose curve; tested in HEK293T cells; also: read-out not given here; nearly all actives have a fitted effect of over 45% in size
RE007 growth inh – less growth of the S. pombe RE007 Vpr strain | S. pombe RE007 Vpr strain, BacTiter-Glo ATP luminescence, 24 h | Potency, µM (top dose mostly 92.2 µM), without a hit: top-dose activity change, negative = less growth, hits mostly inhibitors | 360,000 tested, 0.21% active; active = well fitted falling curve with a large enough effect; inconclusive = small, poorly fitted or top-dose-only effect; inactive = no such curve, though single readings can be large or run the other way; also: nearly all actives have a fitted effect of over 50% in size
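Fission yeast strain RE007, carrying one chromosomally integrated HIV-1 vpr copy, was seeded at OD 0.01 in PMG+AL medium with 23 nL pinned compound. After 24 h at 30 °C and 99% humidity, viability was read by BacTiter-Glo luminescence.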
* hit, by the source's call; ? = inconclusive; nt = no result shown; [ ] = dose if it differs, or a comment. Shown are actives, neighbours in structure and some others; about 3.7% of the full set was active somewhere. Unless noted, calls follow the shape of the dose curve; as a rule, active = well fitted curve in the direction sought with a large enough effect; inconclusive = small, poorly fitted or top-dose-only effect, or another doubt; inactive = no such curve, though single readings can be large; an effect the other way counts as inactive or inconclusive. % is scaled to controls: 0 for no effect and ±100 for the full control effect; potency is read from the fitted curve at half-maximal effect.

SMILES	TbPYK inhibitor	Sm TGR block	FMDV antiviral	RE007 growth inh
COc1ccc(C(C)=O)cc1COC(=O)c1cccnc1SC	-2%	3.2µM*	3%	3%
CN1CCc2c(sc3c2C(=O)NC(c2ccccn2)N3)C1 (centres undefined)	-11%	40µM*	12%	-1%
COc1ccc2[nH]cc(CCNc3nc(-c4ccc(N(C)C)cc4)nc4ccccc34)c2c1	nt	nt	0%	nt
Cc1ccc2oc(-c3cccc(N)c3)nc2c1	-12%	-2%	-34%	32µM*
CCCCCCCCOC(=O)C1=C(C)Nc2nnnn2C1c1cccs1 (centres undefined)	-24%	3%	?	32µM*
O=C(/C=C/c1ccccc1Cl)Nc1ccccc1	-9%	11%	-16%	?
Cc1cc(C(=O)c2ccccc2)c(NC(=O)CCl)s1	-11%	7.9µM*	?	-4%
O=C(NC1CCCC1)c1ccc2nc(-c3ccco3)c(-c3ccco3)nc2c1	?	3.2µM*	0%	-13%
CC(C)OCCCn1c(SCC(N)=O)nc2c(sc3ccccc32)c1=O	-11%	5%	-6%	nt
N#Cc1c(NC(=O)CSc2ncnc3sccc23)oc(-c2ccco2)c1-c1ccco1	-4%	4µM*	4%	18%
CCc1ccc(-n2c(Cc3ccccc3)nnc2SCc2nc(-c3cccs3)no2)cc1	-6%	0%	0%	nt
Cc1ccc(/C=N/Nc2cc(C)nc(N3CCOCC3)n2)cc1	-3%	3%	-11%	-7%
CCc1cc(SC#N)cc(CC)c1NC(=O)CCl	-10%	?	25µM*	6%
CCC(COC)NC(=O)c1cnn(-c2ncc3c(n2)-c2ccccc2CC3)c1C (centres undefined)	nt	nt	29%	nt
CCn1c(-c2cc(C3CC3)nc3ccccc23)n[nH]c1=S	?	45µM*	-26%	nt
Nc1nc(CN2CCN(c3ccccc3F)CC2)nc(Nc2ccc3c(c2)OCCO3)n1	-12%	-8%	22µM*	8%
COc1ccc(C(C)=O)cc1COC(=O)c1cc(C)nc2ccccc12	-14%	3.5µM*	-6%	1%
O=C(O)CCN1C(=O)/C(=C\c2ccc(-c3nc4ccccc4s3)o2)SC1=S	-13%	50µM*	8%	5%
C=CCn1c2ccccc2c(=O)c2cc(C#CC3(O)CCCCC3)ccc21	-2%	-20%	-16%	0%
O=C(Nc1cccc(S(=O)(=O)N2CCOCC2)c1)c1ccc(Cl)c([N+](=O)[O-])c1	1%	6%	40µM*	10%
O=C(CCN1C(=O)C2C3C=CC(C4CC34)C2C1=O)Oc1ccc(Br)cc1 (centres undefined)	1%	12%	0%	10%
Cc1ccc(COc2ccsc2-c2n[nH]c(=S)n2C)cc1	nt	-11%	-1%	0%[3.69 µM]
CCOc1ccc(NC(=O)CSc2oc(-c3ccco3)nc2S(=O)(=O)c2ccccc2)cc1	1%	-1%	?	nt
Cc1ccn2c(Nc3ccc4c(c3)OCO4)c(-c3ccc(C)o3)nc2c1	-17%	-30%	26%	nt
CCN1CCN(C2=C(NS(=O)(=O)c3ccccc3)C(=O)c3ccccc3C2=O)CC1	-8%	?	?	-29%
BrCC1C[n+]2c(SCc3ccccc3)nc3sc4c(c3c2O1)CCCC4 (centres undefined)	-7%	32µM*	1%	0%
CCc1nn(CCCC(=O)N2CCN(c3cc(Cl)ccc3C)CC2)c(=O)c2cc3occc3n12	-2%	-4%	-18%	nt
CCOC(=O)C1(Cc2cccc(OC)c2)CCN(Cc2cccc(OC)c2O)CC1	4%	0%	25µM*	?
